{"source": "PubChem BioAssay (NCI)", "note": "Compounds without any hit were thinned out: in the full panel of roughly 79,000, 15% have a hit. The source made the active and inactive calls. Rule as the data show it: active = growth inhibition above about 70%; inactive = the rest."}
{"experiment": "NCI Yeast Anticancer Drug Screen. Data for the bub3 strain (AID 167)", "conditions": "S. cerevisiae bub3 mutant strain, at 50.0 µM, hits give high values", "in_short": "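Screening used yeast with an engineered genetic alteration affecting cell cycle control. Compound-exposed cultures were compared with vehicle cultures, and reduced growth was taken as inhibition.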"}
{"compound": "Cc1cn(C2CC(O)C(CO)O2)c(=O)nc1NC1CC1", "note": "(stereo not given)", "growth inhibition": "0.6% (inactive)"}
{"compound": "CNCSc1ccccc1", "growth inhibition": "-30.1% (inactive)"}
{"compound": "Cc1ccc(NC(=S)NC(Cc2ccccc2)c2ccccc2)cc1", "note": "(stereo not given)", "growth inhibition": "90% (active)"}
{"compound": "CC(=O)NS(=O)(=O)c1ccc(NC(=O)COC(=O)c2cccc3c(=O)c4ccccc4[nH]c23)cc1", "growth inhibition": "-28.6% (inactive)"}
{"compound": "Cc1ccc(CNC2=C(Cl)C(=O)c3ccccc3C2=O)cc1C", "growth inhibition": "98% (active)"}
{"compound": "Cc1ccc(Cl)c2c1C(=O)c1ccccc1C2=O", "growth inhibition": "5.6% (inactive)"}
{"compound": "NC(=O)/C(=C\\c1ccncc1)c1cccc2ccccc12", "growth inhibition": "-44% (inactive)"}
{"compound": "CC(=O)OCC1OC(n2nc(/C=C/c3ccccc3)c(=O)n(-c3ccccc3)c2=S)C(OC(C)=O)C(OC(C)=O)C1OC(C)=O", "note": "(stereo not given)", "growth inhibition": "-0.45% (inactive)"}
{"compound": "COC1(OC)C(c2ccc(Cl)cc2)C(C#N)(C#N)C1(OC)OC", "note": "(stereo not given)", "growth inhibition": "-1.15% (inactive)"}
{"compound": "N=C(N)S/C=C/C(=O)O", "growth inhibition": "-13.8% (inactive)"}
{"compound": "Clc1ccc(/C=N/c2ccccn2)cc1", "growth inhibition": "-54.1% (inactive)"}
{"compound": "Clc1nnc(Cl)c2ncccc12", "growth inhibition": "-3% (inactive)"}
{"compound": "O=C(NN=C1CCCCC1)c1ccccc1", "growth inhibition": "-17.4% (inactive)"}
{"compound": "Clc1ccc2c(N3CCC(CCC4CCN(c5ncnc6cc(Cl)ccc56)CC4)CC3)ncnc2c1", "growth inhibition": "-14.6% (inactive)"}
{"compound": "CCOC(=O)Nc1cc2c(c(N)n1)N=C(CN(C)c1ccccc1)CN2", "growth inhibition": "35% (inactive)"}
{"compound": "NCCCN(CCO)CCO", "growth inhibition": "-28.5% (inactive)"}
{"compound": "Nc1nc(Cl)nc(Nc2ccc(-c3cc4ccc(-c5ncc[nH]5)cc4[nH]3)cc2)n1", "growth inhibition": "-3.6% (inactive)"}
{"compound": "CCCC(C(C)=O)C(C)=O", "growth inhibition": "6% (inactive)"}
{"compound": "O=C(O)C(CSC(c1ccccc1)(c1ccccc1)c1ccccc1)NSc1ccccc1[N+](=O)[O-]", "note": "(stereo not given)", "growth inhibition": "95.6% (active)"}
{"compound": "Cc1ccc(-c2cc(-c3ccco3)nc(N)n2)o1", "growth inhibition": "5.45% (inactive)"}
{"compound": "O=C(c1cc(O)c(O)c(O)c1)c1ccc(O)c(O)c1O", "growth inhibition": "14.1% (inactive)"}
{"compound": "CC(=O)Nc1ccc(/C=C/C(=O)c2sc(-c3cccnc3)nc2C)cc1", "growth inhibition": "17.5% (inactive)"}
{"compound": "COC(=O)c1cc(Cl)c(C(=O)OC)cc1Cl", "growth inhibition": "7.4% (inactive)"}
{"compound": "CN1CCCc2cccc(NC(=O)C3CCCNC3=O)c21", "note": "(stereo not given)", "growth inhibition": "6.55% (inactive)"}
{"compound": "O=C(O)C1Cc2c([nH]c3ccccc23)C(CCCCO)N1", "note": "(stereo not given)", "growth inhibition": "-26.4% (inactive)"}
{"compound": "CCN(CC)CCNC(=O)c1ccccc1NC(=O)C(=O)Nc1ccccc1C(=O)NCCN(CC)CC", "growth inhibition": "-60.3% (inactive)"}
{"compound": "CO[C@@H]1C=C[C@@]23c4cc5c(cc4CN(C[C@@H]2O)[C@H]3C1)OCO5", "growth inhibition": "-16.1% (inactive)"}
{"compound": "COc1c(Cl)cc(Cl)c(C)c1C(C)C(=O)O", "note": "(stereo not given)", "growth inhibition": "25.5% (inactive)"}
{"compound": "O=C(O)c1c(Cl)c(Cl)c(Cl)c(Cl)c1C(=O)Nc1cccc(C(F)(F)F)c1", "growth inhibition": "-1.7% (inactive)"}
{"compound": "COc1nc(SC)nc2c1cnn2C1OC(C(O)CO)C(OC)C1O", "note": "(stereo not given)", "growth inhibition": "-4.6% (inactive)"}
{"compound": "Cc1ccc(S(=O)(=O)N2CCSCCN(S(=O)(=O)c3ccc(C)cc3)CCN(S(=O)(=O)c3ccc(C)cc3)CC2)cc1", "growth inhibition": "-18.7% (inactive)"}
{"compound": "CN(C)NC(=O)Oc1ccc(Cl)cc1", "growth inhibition": "-33.3% (inactive)"}
{"compound": "Cc1cc(C)c(NC(=O)CC#N)cc1C", "growth inhibition": "-1.35% (inactive)"}
{"compound": "CC(=O)OC1CC2CC1C1C=CCC21", "note": "(stereo not given)", "growth inhibition": "6.5% (inactive)"}
{"compound": "O=[N+]([O-])c1ccccc1C=Nc1ccc2nc(SCc3ccccc3)sc2c1", "growth inhibition": "-4% (inactive)"}
{"compound": "Cc1ccc(C(=O)c2ccc(O)cc2)cc1", "growth inhibition": "-7.6% (inactive)"}
{"compound": "N/N=C1\\C(=O)N(Cc2ccccc2)C(=O)C1C(=O)NCc1ccccc1", "note": "(stereo not given)", "growth inhibition": "19.4% (inactive)"}
{"compound": "CCN(CC)C(COC(=O)Nc1ccccc1)COC(=O)Nc1ccccc1", "growth inhibition": "-18.9% (inactive)"}
{"compound": "COC(=O)C(=O)C(C(=O)C(=O)Nc1cccc(OC)c1)c1nc2ccc(Cl)cc2[nH]c1=O", "note": "(stereo not given)", "growth inhibition": "-35.1% (inactive)"}
{"compound": "O=c1nc(NC2CC2)ccn1C1OC(CO)C(O)C1O", "note": "(stereo not given)", "growth inhibition": "4.35% (inactive)"}
